Screening data deposited in PubChem by The Scripps Research Institute Molecular Screening Center.
The list is not random: actives were taken first. Their share in the collection is about 5.7%.
hgDAF-12 ag: H. glycines DAF-12 receptor agonists, primary screen, cell-based, luminescence, HEK293, GAL4 fusion, UAS-luciferase; Nuclear hormone receptor DAF-12 (Heterodera glycines), GAL4 fusion; HEK293 GAL4-hgDAF12 UAS-luciferase reporter, agonist luminescence; normalized to butyrate control; activation, % at 6.8 µM; 1.8% of 370,000 active;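 active means activation above a cutoff set at the mean of all screened compounds plus 3 SD, cut at about 10% in these data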;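 further: 0% = DMSO wells and 100% = sodium butyrate wells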
DAX1 inh-1: DAX1 (NR0B1) inhibitors on StAR promoter, primary screen, cell-based, luminescence, SF-1 (NR5A1), full-length DAX-1 | inhibition, % at 6.8 µM | 1.1% of 370,000 active | HEK293T StAR-luciferase reporter, SF-1/DAX-1 repression relief | AID 652010, 2013;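 active means inhibition above the mean over all tested compounds plus 3 SD, cut at about 3.6% in these data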;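 further: 0% = DAX-1 cells with DMSO and 100% = cells lacking DAX-1 with DMSO; higher inhibition means more luminescence from relief of DAX-1 repression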
DAX1 inh-2: DAX1 (NR0B1) inhibitors, primary screen, cell-based, HEK293, Gal4-DAX1, luciferase luminescence. 0.99% of 340,000 active. HEK293 Gal4-DAX1 luciferase reporter. Nuclear receptor subfamily 0 group B member 1 (Homo sapiens), P51843. inhibition, % at 6.75 µM. AID 504766, 2011;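 active means inhibition above the mean over all tested compounds plus 3 SD, cut at about 4.2% in these data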;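 further: 0% = DAX1-transfected cells with DMSO and 100% = empty-vector control cells with DMSO; inhibition shows as a rise in luminescence from relieved DAX1 repression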
ssDAF12 agonist: S. stercoralis DAF-12 nuclear receptor activators, primary screen, cell-based, luminescence, HEK293, GRIP1 co-expression, lit1-tk-luc; 1% of 370,000 active; Nuclear hormone receptor DAF-12 (Strongyloides stercoralis); activation, % at 6.8 µM; HEK293 ssDAF-12/GRIP1 lit1-tk-luc reporter; % of 3 µM dafachronic acid response;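 active means activation above the mean over all tested compounds plus 3 SD, cut at about 0.9% in these data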;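 further: 0% = DMSO-only wells and 100% = 3 µM delta7-dafachronic acid wells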
AHR activator: AHR activators, primary screen, cell-based, luminescence, luciferase reporter, human. activation, % at 5 µM. AHR-responsive luciferase reporter cells. Aryl hydrocarbon receptor (Homo sapiens), P35869. AID 2796, 2010. 2.5% of 320,000 active; in the data active means activation above about 47%;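 further: 0% = vehicle wells and 100% = reference agonist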
Target sequence (P35869 whole entry, looked up): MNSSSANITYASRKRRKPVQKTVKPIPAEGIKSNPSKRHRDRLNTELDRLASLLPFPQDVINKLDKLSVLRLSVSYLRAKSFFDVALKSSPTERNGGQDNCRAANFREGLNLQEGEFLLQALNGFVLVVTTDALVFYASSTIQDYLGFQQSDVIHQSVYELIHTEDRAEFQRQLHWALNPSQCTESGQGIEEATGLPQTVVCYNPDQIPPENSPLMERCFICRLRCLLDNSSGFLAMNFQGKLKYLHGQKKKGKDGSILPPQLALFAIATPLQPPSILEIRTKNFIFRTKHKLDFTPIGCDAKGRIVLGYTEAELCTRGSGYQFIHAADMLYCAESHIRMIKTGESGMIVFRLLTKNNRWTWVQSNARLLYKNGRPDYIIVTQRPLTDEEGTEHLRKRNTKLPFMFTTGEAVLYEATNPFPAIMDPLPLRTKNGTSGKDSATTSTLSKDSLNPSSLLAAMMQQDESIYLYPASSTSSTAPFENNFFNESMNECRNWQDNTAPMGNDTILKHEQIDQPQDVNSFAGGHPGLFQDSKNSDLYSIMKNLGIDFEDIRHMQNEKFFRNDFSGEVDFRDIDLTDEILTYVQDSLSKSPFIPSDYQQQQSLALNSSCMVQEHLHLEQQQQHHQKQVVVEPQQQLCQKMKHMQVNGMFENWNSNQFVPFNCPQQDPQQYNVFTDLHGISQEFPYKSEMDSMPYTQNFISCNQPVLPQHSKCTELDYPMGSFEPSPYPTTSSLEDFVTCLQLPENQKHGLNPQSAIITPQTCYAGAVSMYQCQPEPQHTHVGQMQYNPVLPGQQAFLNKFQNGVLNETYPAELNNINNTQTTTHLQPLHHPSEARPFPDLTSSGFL
hcDAF12 agonist: H. contortus DAF-12 nuclear receptor activators, primary screen, cell-based, luminescence, HEK293, lit1-tk-luc reporter. HEK293 hcDAF-12 lit1-tk-luc reporter; 0% DMSO, 100% Δ7-dafachronic acid. activation, % at 6.8 µM. 1.4% of 370,000 active;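 active means activation above the mean of all tested compounds plus 3 SD, cut at about 5.5% in these data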;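 further: 100% = response to 3 µM Δ7-dafachronic acid high control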
Numbers without * were called inactive.

What do the screens show for `Cc1ccc(S(=O)(=O)c2nc(-c3ccccc3)oc2NCCCN2CCOCC2)cc1`?
hgDAF-12 ag: 11*; DAX1 inh-1: 0; DAX1 inh-2: 1; ssDAF12 agonist: -1; hcDAF12 agonist: -1

Results for COc1ccc(C(=O)NCC(=O)OCC(=O)Nc2sccc2C#N)cc1OC ?
hgDAF-12 ag: 5; DAX1 inh-1: 1; DAX1 inh-2: 6.4*; ssDAF12 agonist: 1.1*; AHR activator: 4; hcDAF12 agonist: 4

How did COc1ccc(Cc2c(-c3ccccc3)nc3c4ccccc4ccn23)c(C)c1 do in these assays?
hgDAF-12 ag: 9; DAX1 inh-1: 0; ssDAF12 agonist: 0; hcDAF12 agonist: 5.6*

How did CC(C)C[C@@H]1COc2cccc(N3CCCC3)c2S(=O)(=O)N1 do in these assays?
hgDAF-12 ag: -4; DAX1 inh-1: 0; ssDAF12 agonist: -1; hcDAF12 agonist: -1

Results for CCC1=[N+](CC(=O)c2ccc(C)cc2)CCn2c(C)ccc21 ?
hgDAF-12 ag: 3; DAX1 inh-1: 0; DAX1 inh-2: 0; ssDAF12 agonist: 0; AHR activator: 71*; hcDAF12 agonist: 1

How did O=C(Nc1ccc(F)c(Cl)c1)N1CCCC1 do in these assays?
hgDAF-12 ag: 3; DAX1 inh-1: 0; DAX1 inh-2: 0; ssDAF12 agonist: -1; AHR activator: 0; hcDAF12 agonist: 0

What do the screens show for `CN(C)S(=O)(=O)c1cccc(C(=O)N2CCN(C(=O)C3CCCO3)CC2)c1` (centres undefined)?
hgDAF-12 ag: -1; DAX1 inh-1: 3.8*; DAX1 inh-2: 2; ssDAF12 agonist: -1; AHR activator: 0; hcDAF12 agonist: 0

Results for Nc1[nH]c(C(=O)c2ccc(Br)cc2)c(-c2ccccc2Cl)c1C(=O)NCCc1c[nH]c2ccccc12 ?
hgDAF-12 ag: -1; DAX1 inh-1: 0; ssDAF12 agonist: -1; hcDAF12 agonist: 0

Results for CCn1c2ccccc2c2cc(NC(=O)CC(C)=O)ccc21 ?
hgDAF-12 ag: 6; DAX1 inh-1: 0; DAX1 inh-2: 0; ssDAF12 agonist: -1; AHR activator: 57*; hcDAF12 agonist: -3

Results for C=COC(=O)NC1CCc2cc(OC)c(OC)c(OC)c2-c2ccc(SC)c(=O)cc21 (centres undefined) ?
hgDAF-12 ag: -5; DAX1 inh-1: 2; DAX1 inh-2: 1; ssDAF12 agonist: 0; hcDAF12 agonist: 0

What do the screens show for `COc1cc(NC(=O)c2ccccc2)c(OC)cc1NC(=O)CSc1[nH]c(=O)cc(C)c1C#N`?
hgDAF-12 ag: 0; DAX1 inh-1: 0; DAX1 inh-2: 4.4*; ssDAF12 agonist: -1; AHR activator: 13; hcDAF12 agonist: -1

How did NC(=O)N/N=C/c1ccc(-c2cccc(C(F)(F)F)c2)o1 do in these assays?
hgDAF-12 ag: 4; DAX1 inh-1: -1; DAX1 inh-2: 0; ssDAF12 agonist: 0; AHR activator: 78*; hcDAF12 agonist: 1

Results for Cc1cc(C)n(-c2nc(Nc3ccccc3)nc(-n3nc(C)cc3C)n2)n1 ?
hgDAF-12 ag: 1; DAX1 inh-1: 0; DAX1 inh-2: -1; ssDAF12 agonist: -2; AHR activator: 6; hcDAF12 agonist: -1

Results for COc1ccc(C(C)NC(=O)c2ccc(Br)cc2)cc1OC (centres undefined) ?
hgDAF-12 ag: -2; DAX1 inh-1: 0; DAX1 inh-2: 1; ssDAF12 agonist: -2; AHR activator: 1; hcDAF12 agonist: -1

Results for COC(=O)c1[nH]c2cc(C)ccc2c1NC(=O)CN1CCN(c2ccccc2OC)CC1 ?
hgDAF-12 ag: -3; DAX1 inh-1: -1; DAX1 inh-2: -1; ssDAF12 agonist: 0; AHR activator: 39; hcDAF12 agonist: 1

How did CCOc1ccc(Nc2n[nH]c(=S)s2)cc1 do in these assays?
hgDAF-12 ag: 12*; DAX1 inh-1: 3; DAX1 inh-2: 1; ssDAF12 agonist: 0; AHR activator: 15; hcDAF12 agonist: 3
